In PubChem BioAssay AID1159580 (chemical genetic matrix, 2015):
Out of some 5,500 compounds screened, about 2,000 (36%) were called active. Inconclusive results (about 18%) are left out. Rule as the data show it: active = normalized growth mostly below about 0.91 (no sharp cut-off); inconclusive = no clear call, values can overlap the other calls; inactive = mostly above about 0.92. The list shows a part of the results.

Test: chemical genetic growth profiling, strain panel (AID 1159580);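 also: tested at 20 µM; growth read once vehicle control cultures reached saturation at 30 °C; 1 = growth at the plate median or of vehicle wells; lower values mean less growth of the strain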
Conditions: S. cerevisiae deletion strains, growth OD

Measured: normalized growth

C/C(Cc1nnn(-c2cc(C)on2)n1)=N/OC(=O)Nc1ccc(Cl)cc1
inactive: locus YAR019C, strain CDC15, stronger effect = lower value 0.989 | locus YBL105C, strain PKC1, stronger effect = lower value 0.978 | locus YBR135W, strain CKS1, stronger effect = lower value 0.988 | locus YBR136W, strain MEC1, stronger effect = lower value 0.985 | locus YBR160W, strain CDC28, stronger effect = lower value 0.993 | locus YDL017W, strain CDC7, stronger effect = lower value 0.974 | locus YDL028C, strain MPS1, stronger effect = lower value 0.989 | locus YDL101C, strain DUN1, stronger effect = lower value 1 | locus YDL108W, strain KIN28, stronger effect = lower value 0.982 | locus YDL132W, strain cdc53, stronger effect = lower value 0.975 | locus YDL214C, strain PRR2, stronger effect = lower value 0.956 | locus YDR052C, strain DBF4, stronger effect = lower value 0.988 | locus YDR054C, strain cdc34, stronger effect = lower value 0.975 | locus YDR226W, strain ADK1, stronger effect = lower value 0.97 | locus YDR477W, strain SNF1, stronger effect = lower value 0.899 | locus YER123W, strain YCK3, stronger effect = lower value 0.954 | locus YER133W, strain GLC7, stronger effect = lower value 0.95 | locus YFL009W, strain cdc4, stronger effect = lower value 0.98 | locus YFL029C, strain CAK1, stronger effect = lower value 0.992 | locus YFR003C, strain YPI1, stronger effect = lower value 0.979 | locus YFR019W, strain FAB1, stronger effect = lower value 0.989 | locus YFR028C, strain CDC14, stronger effect = lower value 0.975 | locus YGR040W, strain KSS1, stronger effect = lower value 0.941 | locus YGR052W, strain FMP48, stronger effect = lower value 0.971 | locus YGR092W, strain DBF2, stronger effect = lower value 0.877 | locus YHR079C, strain IRE1, stronger effect = lower value 0.754 | locus YHR082C, strain KSP1, stronger effect = lower value 1.05 | locus YHR205W, strain SCH9, stronger effect = lower value 0.787 | locus YIL147C, strain SLN1, stronger effect = lower value 0.973 | locus YJL095W, strain BCK1, stronger effect = lower value 0.793 | locus YJL128C, strain PBS2, stronger effect = lower value 0.921 | locus YJL157C, strain FAR1, stronger effect = lower value 0.956 | locus YJR016C, strain ILV3, stronger effect = lower value 0.977 | locus YJR066W, strain TOR1, stronger effect = lower value 0.992 | locus YKL048C, strain ELM1, stronger effect = lower value 0.994 | locus YKL067W, strain YNK1, stronger effect = lower value 0.946 | locus YKL101W, strain HSL1, stronger effect = lower value 0.929 | locus YKL193C, strain SDS22, stronger effect = lower value 0.977 | locus YKL203C, strain TOR2, stronger effect = lower value 1.03 | locus YLR133W, strain CKI1, stronger effect = lower value 0.96 | locus YLR403W, strain SFP1, stronger effect = lower value 0.933 | locus YML070W, strain DAK1, stronger effect = lower value 0.944 | locus YMR001C, strain CDC5, stronger effect = lower value 0.983 | locus YMR205C, strain PFK2 (second series), stronger effect = lower value 0.936 | locus YMR277W, strain FCP1, stronger effect = lower value 0.978 | locus YNL006W, strain LST8, stronger effect = lower value 0.98 | locus YNL020C, strain ARK1, stronger effect = lower value 0.923 | locus YNL161W, strain CBK1, stronger effect = lower value 0.973 | locus YNL183C, strain NPR1, stronger effect = lower value 0.977 | locus YNL207W, strain RIO2, stronger effect = lower value 0.981 | locus YNL222W, strain SSU72, stronger effect = lower value 0.993 | locus YNL307C, strain MCK1 (second series), stronger effect = lower value 0.907 | locus YOL078W, strain AVO1, stronger effect = lower value 0.986 | locus YOL136C, strain PFK27, stronger effect = lower value 0.946 | locus YOR061W, strain CKA2, stronger effect = lower value 0.988 | locus YOR119C, strain RIO1, stronger effect = lower value 1.01 | locus YOR231W, strain MKK1, stronger effect = lower value 0.954 | locus YOR329C, strain SCD5, stronger effect = lower value 0.982 | locus YPL031C, strain PHO85, stronger effect = lower value 0.924 | locus YPL153C, strain RAD53, stronger effect = lower value 0.953 | locus YPL204W, strain HRR25, stronger effect = lower value 0.954 | locus YPL209C, strain IPL1, stronger effect = lower value 0.985 | locus YPL256C, strain CLN2, stronger effect = lower value 0.86 | locus YPR025C, strain CCL1, stronger effect = lower value 0.991 | locus YPR106W, strain ISR1, stronger effect = lower value 0.98 | locus YPR111W, strain DBF20, stronger effect = lower value 0.975 | strain NNK1, stronger effect = lower value 0.967 | strain TSCII, stronger effect = lower value 0.98
active: locus YHR030C, strain SLT2, stronger effect = lower value 0.733 | locus YJR066W, strain TOR1 (second series), stronger effect = lower value 0.6 | locus YLR113W, strain HOG1, stronger effect = lower value 0.826
